The campaign covered roughly 280,000 compounds. About 180 (0.064%) were called active. A call without a number means that no potency is given here. Calls come from the whole dose curve; as a rule, active = well fitted inhibition curve with a large enough effect; inconclusive = small, poorly fitted or top-dose-only effect, or effect the other way; inactive = flat fitted curve, though single readings scatter. The sample as a whole holds a higher share of actives than the screen did.
Potency is the fitted concentration of half-maximal effect.

For the experiment, the target named is Thyroid hormone receptor beta (Homo sapiens) (UniProt P10828). The experiment is described as follows: qHTS for Inhibitors of the Interaction of Thyroid Hormone Receptor and Steroid Receptor Coregulator 2. Note: nearly all actives have a fitted effect of over 50% in size. The settings on record: TRbeta-SRC2 peptide binding, fluorescence polarization, receptor liganded with 1 µM T3; series mostly up to 106 µM. From the text: NIH Molecular Libraries Probe Production Network [MLPCN]
Chain of Thyroid hormone receptor beta (Homo sapiens) (P10828 whole entry, looked up): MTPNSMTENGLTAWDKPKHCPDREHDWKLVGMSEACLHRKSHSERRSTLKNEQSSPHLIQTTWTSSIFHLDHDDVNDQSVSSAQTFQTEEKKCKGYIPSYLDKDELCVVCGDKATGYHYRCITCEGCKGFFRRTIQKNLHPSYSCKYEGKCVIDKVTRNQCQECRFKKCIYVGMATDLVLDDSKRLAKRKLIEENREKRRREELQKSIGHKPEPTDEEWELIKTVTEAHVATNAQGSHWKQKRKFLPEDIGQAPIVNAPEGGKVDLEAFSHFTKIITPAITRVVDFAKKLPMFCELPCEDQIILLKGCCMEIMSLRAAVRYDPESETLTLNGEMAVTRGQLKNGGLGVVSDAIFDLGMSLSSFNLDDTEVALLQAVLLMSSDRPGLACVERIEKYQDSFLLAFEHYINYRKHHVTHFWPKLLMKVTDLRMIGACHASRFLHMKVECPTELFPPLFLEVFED
NIH Chemical Genomics Center [NCGC]
Assay Provider: R. Kip Guy, St. Jude Children's Research Hospital
Thyroid receptor (TR) regulates many homeostatic processes including basal metabolism, cardiovascular function, body weight, and lipid trafficking. TR modulators are potential therapeutics for obesity and hyperlipidemias but current thyroid analogs have undesirable side effects, particularly cardiac stimulation. To identify inhibitors that specifically prevent the interaction of TR with the steroid receptor coregulator 2 (SRC2), a fluorescence polarization assay was screened. This assay detects interaction of the ligand-binding domain of human TRb with a Texas Red labeled SRC2 peptide, corresponding to a 20 amino acid region of the nuclear receptor interaction domain (Arnold et al., 2006). Small molecule inhibitors that block the interaction of TR and SRC2 are detected by a decrease in fluorescence polarization.
Arnold, L. A.; Estebanez-Perpina, E.; Togashi, M.; Shelat, A.; Ocasio, C. A.; McReynolds, A. C.; Nguyen, P.; Baxter, J. D.; Fletterick, R. J.; Webb, P.; Guy, R. K. A high-throughput screening method to identify small molecule inhibitors of thyroid hormone receptor coactivator binding. Sci STKE 2006, p 13.
NCGC Assay Protocol Summary:
For screening, 5 uL/well 0.6 uM TRb and 20 nM SRC2 Texas Red in protein buffer (20mM Tris hydrochloride, 100mM NaCl, 10% glycerol, 1mM EDTA, 0.01% NP-40, 1mM DTT, 1uM T3 and 5% DMSO) was dispensed into black solid 1536-well plates (Grenier) using a solenoid-based dispenser. Following transfer of 23 nL compound or DMSO vehicle by a pin tool, the plates were centrifuged 15 s at 1000 RPM and incubated 5 hr at ambient temperature. The plates were read by an Envision (Perkin Elmer) to detect fluorescence polarization of SRC2 Texas Red (555 nm excitation and 632 nm emission). Data were normalized to unbound (all components except TRb) and bound SRC2 Texas Red controls. In this assay, we provide % activity data for each concentration as well as potencies for the active compounds.
Keywords: NIH Roadmap, MLPCN, MLI, MLSMR, qHTS, NCGC, qHTS, thyroid hormone receptor, steroid receptor coactivator, fluorescence polarization
As to `Cc1cccc(CC(=O)Nc2cccc(-c3cn4cccnc4n3)c2)c1`, the Potency result is “inactive”.
Turning to `CCN(CC)c1cc(NC2CCCCC2)c2c3c(onc13)-c1ccccc1C2=O`, the Potency result was “inactive”.
Consider `COc1ccc(OCCCn2c(C)nc3cc(C)c(C)cc32)cc1`, for which the Potency result was “inactive”.
As for `CCOc1ccc2oc(=O)cc(CN3CCN(C(=O)c4ccc(F)cc4)CC3)c2c1`, the Potency entry is “inactive”.
As to `CCN(CC)S(=O)(=O)c1nnc(NC(=O)COc2ccccc2Cl)s1`, the Potency entry was “inactive”.
As for `COc1cccc(-c2cc(C(=O)Nc3ccc(C)cc3)[nH]n2)c1`, the Potency entry is “inactive”.
With `COc1ccc2c(c1)Cc1sc(NC(=O)c3ccccc3Br)nc1-2` the entry was “inactive”.
With `COC(=O)CC1Oc2ccccc2-n2cc(-c3ccccc3)nc21` (centres undefined) the entry was “inactive”.
Regarding `COc1ccc(N=C(C)c2sc3ccccc3c2O)cc1`, the Potency entry was “inactive”.
In the case of `CCCn1c(NCc2ccc(N(CC)CC)cc2)nc2ccccc21`, the Potency result is “inactive”.
Consider `O=C(Nc1cccc(-c2nc3ccccc3o2)c1)c1cccc(Br)c1`, for which the Potency entry was “inactive”.
Regarding `COC(=O)c1sc(=S)n(-c2ccc(Cl)cc2)c1C`, the Potency result was “inactive”.
Take `COc1cccc(N2CCN(S(=O)(=O)c3cc(Br)cc4c3N(C(=O)C3CC3)CC4)CC2)c1`: the Potency result is “inactive”.
As for `Cc1nc2ccn(Cc3cccs3)c(=O)c2cc1C(=O)NCc1ccc(Cl)cc1`, the entry is “inactive”.
With `O=C(N/N=C/c1c(Cl)[nH]c2ccccc12)c1sc2ccccc2c1Cl` the entry was “inactive”; with `Cc1cc2c(cc3c(SCc4cccc(Cl)c4)nnc(C)n32)o1`, “inactive”.
With `Cc1ccc(S(=O)(=O)c2nc(-c3cccs3)oc2N2CCCCC2)cc1` the entry was “inactive”.
Turning to `Cc1ccc(OCC(=O)Nc2ccc(Cl)c(-c3nc4ccccc4[nH]3)c2)cc1C`, the Potency result is “inactive”.
`CCOc1cccc2sc(N3CCN(C(=O)C4CC4)CC3)nc12`: the Potency entry is “inactive”.
As to `Cc1ccccc1CS(=O)(=O)CC1Nc2ccc(C(=O)NCc3ccc(Cl)cc3)cc2NC1=O` (centres undefined), the Potency entry was “inactive”.
As for `Cc1nc2nc(NCc3cccc(Br)c3)[nH]n2c(=O)c1Cc1ccccc1`, the entry is “inactive”.
Consider `COc1cccc(Cn2c(SCc3ccc(C(=O)N4CCC(C)CC4)cc3)nc3ccncc32)c1`, for which the Potency entry was “inactive”.
With `COc1cccc(-c2nc(CS(=O)(=O)CC(=O)N3CCN(c4cc(C)ccc4C)CC3)c(C)o2)c1` the entry was “inactive”; with `Cc1cccc(N2CCN(c3ccc(C(=O)O)cc3NC(=O)c3ccccc3F)CC2C)c1` (centres undefined), “inactive”.
For the compound `O=C(C1CCC(Cn2c(=O)c3sccc3n(Cc3ccccc3F)c2=O)CC1)N1CCCCC1` (centres undefined), the Potency entry is “inactive”.
With `CCOc1ccccc1N(CC)C(=O)c1cc2ccc3cccnc3c2[nH]1`, the Potency result is “inactive”.
As for `CCOc1cccc(CC(=O)N2CCc3c([nH]c4ccccc34)C2c2ccc(OC)cc2)c1OCC` (centres undefined), the entry is “inactive”.
As for `Cc1ccc(O)c(NC(=O)CCS(=O)(=O)c2nc(-c3ccc4c(c3)OCO4)cc(C(F)(F)F)n2)c1`, the entry is “inactive”; as for `COc1ccc(-c2cn3nc(N4CCC(C(=O)Nc5cccc(C)c5C)CC4)sc3n2)cc1`, “inactive”; as for `CCOC(=O)c1ccc(N2C(=O)c3n[nH]c(-c4ccco4)c3C2c2ccc(O)cc2)cc1` (centres undefined), “inactive”.
With `COc1ccccc1N1CCN(C(CNC(=O)C(=O)NCc2ccc(C)cc2)c2cccnc2)CC1` (centres undefined) the entry was “inactive”; with `Cc1ccc(CCNC(=O)c2ccc3c(c2)N(Cc2cc(C)ccc2C)C(=O)c2ccccc2S3=O)cc1` (centres undefined), “inactive”; with `COc1cc(OC)c(NC(=O)N2CC3CCCN3c3ccccc32)cc1Cl` (centres undefined), “inactive”.
As for `CC(C)Cn1c(-c2ccc(S(=O)(=O)N3CCOCC3)cc2)csc1=Nc1cc(Cl)ccc1Cl`, the Potency result was “inactive”.
As to `COc1ccc(C2Sc3ccccc3NC3=C2C(=O)c2ccccc23)c(OC)c1OC` (centres undefined), the Potency entry was “inactive”.
As for `COc1ccc(CC(=O)Nc2nnc3n2CCS3)cc1OC`, the entry is “inactive”.
As for `CCOCCCNC(=O)c1ccc2nc(CCc3ccccc3)oc2c1`, the entry is “inactive”; as for `CCOC(=O)c1c(C)oc2nc(C)nc(N(CC(C)C)CC(C)C)c12`, “inactive”; as for `Cc1ccc(-c2nc3ccccn3c2Nc2c(C)cccc2C)o1`, “inactive”.
Consider `Cc1cc(C)c(N)c(Cl)c1`, for which the Potency result is “inactive”.
For the compound `CC(=O)N(CCN(C(C)=O)C(C)=O)C(C)=O`, the Potency result was “inactive”.
As for `CCOc1ccc(OCC)c(NC(=O)CN(c2ccc(C)cc2)S(=O)(=O)c2c(C)n[nH]c2C)c1`, the entry is “inactive”; as for `CCOc1cc(-c2nnc(SCC(=O)NC3CCCCC3)nc2-c2ccc(OC)c(OCC)c2)ccc1OC`, “inactive”.
As for `O=C(Nc1cc(Cl)cc(Cl)c1)c1ccc2c(c1)N(Cc1cccc(Cl)c1)C(=O)c1ccccc1S2=O` (centres undefined), the entry is “inactive”; as for `COc1ccccc1N1CCN(C(=O)C2CCN(S(=O)(=O)c3c(C)noc3/C=C/c3ccc(C)cc3)CC2)CC1`, “inactive”; as for `CC1(C)C(=O)N(Cl)C(=O)N1Cl`, “inactive”.
As for `COc1ccc(-n2ccnc(NCCc3ccc(Cl)cc3)c2=O)cc1OC`, the entry is “inactive”; as for `CCOc1ccc(C2C(=O)N(C3CCCCC3)CC(=O)N2CCC2=CCCCC2)cc1OC` (centres undefined), “inactive”; as for `CCOC(=O)N1CCc2c(sc(NCc3cccc(F)c3)c2C(=O)Nc2ccccc2OCC)C1`, “inactive”.
As to `COc1ccc(C2=NC(c3ccncc3)=Nc3ccc(Br)cc3N2)cc1`, the Potency result was “inactive”.
As for `CCOc1ccccc1NC(=O)Cn1c2ncccc2c(=O)n1-c1ccc(C)c(C)c1`, the entry is “inactive”; as for `Oc1ccc(N=Cc2sc3ccccc3c2Cl)cc1`, 14.1 µM (active).
With `CCn1cc(C(=O)N2CCN(c3cc(C)ccc3C)CC2)c(=O)c2cc(S(=O)(=O)N(C)C3CCCCC3)ccc21` the entry was “inactive”; with `Cc1cccc(N2CCN(C(=O)c3cc4c(=O)oc5ccccc5c4s3)CC2C)c1` (centres undefined), “inactive”; with `O=C(c1ccc2c(c1)N(Cc1ccccc1)C(=O)c1ccccc1S2(=O)=O)N1CCC(Cc2ccccc2)CC1`, “inactive”.
As for `Cc1ccccc1OCc1ccc(-c2nc(C#N)c(N3CCCCC3)o2)o1`, the entry is “inactive”; as for `COc1cc(NC(=O)c2noc3c2CSc2ccccc2-3)cc(OC)c1OC`, “inactive”.
Take `Cc1cc(C)cc(NC(=O)CSc2oc(-c3ccccc3)nc2S(=O)(=O)c2ccc(Cl)cc2)c1`: the Potency entry was “inactive”.
For the compound `Cc1cccc(Cn2c(SCc3ccc(C(=O)N4CCC(C)CC4)cc3)nc3ccncc32)c1`, the Potency result was “inactive”.
`CCn1c(C)c(C)c2cc(C(=O)NCCc3cc(OC)ccc3OC)ccc21`: the Potency result is “inactive”.
On to `CC(=O)c1ccc(NC(=O)CSc2c(C(C)C)cnc3c2c(=O)n(C)c(=O)n3C)cc1`, for which the Potency result was “inactive”.
With `COc1ccc(Cl)cc1-n1c(CCC(=O)O)ccc1-c1ccc(C)cc1` the entry was “inactive”; with `Cc1nnc(NC(=O)CSc2nc3c([nH]c4ccccc43)c(=O)n2-c2cccc(Cl)c2)s1`, “inactive”; with `CCc1cccc(C)c1Nc1c(-c2ccc(N(C)C)cc2)nc2ncccn12`, “inactive”.
